# Laboratory results published in the supplement of paper PMC8728848.
# This excerpt belongs to a sample that is enriched for the strongest signals.
# B1: rCnSL-A (Clitocybe nebularis) (protein)
# chain: VNPNLPGPNDVFVGFRGTNNIVGAIYEKDGIKDTPLNNGADAEMGPGSYITDGLFTARIFASGSAGNNPGTTATVCKIYASGVQWRGAPKGYIPVAYFGNGPTAEQRRQTYLRTLGLPGTAIRFGNLNTNPGQGPTAPRQMVVPPGPLRSLLKASCFPAADTRLPQTLHYFEKRVDWNIITAADSQTWGH
# Columns and labels:
# Experiment in all cases: glycan array binding signal (z-score within array); higher = stronger binding
# Conditions in all cases: glycan notation: IUPAC condensed, linker removed
# [1] = target: Gal(b1-4)GlcNAc(b1-3)Gal(b1-4)GlcNAc(b1-3)Gal(b1-4)GlcNAc(b1-3)Gal(b1-4)GlcNAc(b1-3)Gal(b1-4)GlcNAc(b1-3)Gal(b1-4)GlcNAc(b1-2)Man(a1-3)[Gal(b1-4)GlcNAc(b1-3)Gal(b1-4)GlcNAc(b1-3)Gal(b1-4)GlcNAc(b1-3)Gal(b1-4)GlcNAc(b1-3)Gal(b1-4)GlcNAc(b1-3)Gal(b1-4)GlcNAc(b1-2)Man(a1-6)]Man(b1-4)GlcNAc(b1-4)GlcNAc
# Summary of the method: (§1)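 Glycan array binding is given as a within-array Z-score, which can be read as non-binding when negative. The arrays, 3228 of them, came from the Consortium for Functional Glycomics database and were retained only where the protein sequence was available. Z-scores were averaged across arrays of the same protein sequence at different concentrations or buffers and across linkers.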
# [2] = target: Gal(b1-6)Gal
# Summary of the method: as §1
# [3] = target: Gal3S(b1-3)GlcNAc
# Summary of the method: as §1
# [4] = target: Gal3S(b1-4)[Fuc(a1-3)]GlcNAc6S
# Summary of the method: as §1
# [5] = target: Gal6S(b1-3)GlcNAc
# Summary of the method: as §1
# [6] = target: Gal6S(b1-4)Glc6S
# Summary of the method: as §1
# [7] = target: GlcNAc(a1-3)Gal(b1-4)GlcNAc
# Summary of the method: as §1
# [8] = target: GlcNAc(b1-2)Gal(b1-3)GalNAc
# Summary of the method: as §1
# [9] = target: GlcNAc(b1-2)Man(a1-3)[GlcNAc(b1-4)][GlcNAc(b1-2)Man(a1-6)]Man(b1-4)GlcNAc(b1-4)GlcNAc
# Summary of the method: as §1
# [10] = target: GlcNAc(b1-3)Gal
# Summary of the method: as §1
# [11] = target: GlcNAc(b1-4)GlcNAc(b1-4)GlcNAc(b1-4)GlcNAc(b1-4)GlcNAc
# Summary of the method: as §1
# [12] = target: Man(a1-2)Man(a1-6)[Man(a1-3)]Man(a1-6)[Man(a1-2)Man(a1-2)Man(a1-3)]Man(b1-4)GlcNAc(b1-4)GlcNAc
# Summary of the method: as §1
# [13] = target: Man(a1-3)[Man(a1-6)]Man(a1-6)[Man(a1-3)]Man(b1-4)GlcNAc(b1-4)GlcNAc
# Summary of the method: as §1
# [14] = target: Neu5Ac(a2-3)Gal(b1-3)GalNAc6S
# Summary of the method: as §1
# [15] = target: Neu5Ac(a2-3)Gal(b1-3)GlcNAc(b1-3)Gal(b1-3)GlcNAc
# Summary of the method: as §1
# [16] = target: Neu5Ac(a2-3)Gal(b1-3)[Neu5Ac(a2-6)]GalNAc
# Summary of the method: as §1
# [17] = target: Neu5Ac(a2-3)Gal(b1-4)GlcNAc(b1-6)[Neu5Ac(a2-3)Gal(b1-3)]GalNAc
# Summary of the method: as §1
# [18] = target: Neu5Ac(a2-3)Gal(b1-4)[Fuc(a1-3)]GlcNAc(b1-3)Gal
# Summary of the method: as §1
# [19] = target: Neu5Ac(a2-6)Gal(b1-4)GlcNAc(b1-2)[Neu5Ac(a2-6)Gal(b1-4)GlcNAc(b1-6)]Man(a1-6)[Neu5Ac(a2-6)Gal(b1-4)GlcNAc(b1-2)Man(a1-3)][GlcNAc(b1-4)]Man(b1-4)GlcNAc(b1-4)GlcNAc
# Summary of the method: as §1
# [20] = target: Neu5Ac(a2-6)Gal(b1-4)GlcNAc(b1-3)Gal(b1-4)GlcNAc(b1-3)[Neu5Ac(a2-6)Gal(b1-4)GlcNAc(b1-3)Gal(b1-4)GlcNAc(b1-6)]GalNAc
# Summary of the method: as §1
# [21] = target: Neu5Ac(a2-6)GlcNAc(b1-4)GlcNAc
# Summary of the method: as §1
# [22] = target: Neu5Ac(a2-8)Neu5Ac(a2-3)[GalNAc(b1-4)]Gal(b1-4)Glc
# Summary of the method: as §1
binder,measurement,setting,value
B1,glycan array binding signal (z-score),[1],7.72
same,glycan array binding signal (z-score),[2],-0.201
same,glycan array binding signal (z-score),[3],-0.252
same,glycan array binding signal (z-score),[4],-0.25
same,glycan array binding signal (z-score),[5],-0.309
same,glycan array binding signal (z-score),[6],-0.241
same,glycan array binding signal (z-score),[7],-0.253
same,glycan array binding signal (z-score),[8],-0.27
same,glycan array binding signal (z-score),[9],-0.223
same,glycan array binding signal (z-score),[10],-0.22
same,glycan array binding signal (z-score),[11],-0.217
same,glycan array binding signal (z-score),[12],-0.138
same,glycan array binding signal (z-score),[13],-0.237
same,glycan array binding signal (z-score),[14],-0.234
same,glycan array binding signal (z-score),[15],-0.25
same,glycan array binding signal (z-score),[16],-0.305
same,glycan array binding signal (z-score),[17],-0.165
same,glycan array binding signal (z-score),[18],-0.229
same,glycan array binding signal (z-score),[19],-0.269
same,glycan array binding signal (z-score),[20],0.406
same,glycan array binding signal (z-score),[21],-0.287
same,glycan array binding signal (z-score),[22],-0.246
